# PubChem BioAssay
# Results filed as inconclusive are left out. For some assays here: Measured potencies and affinities stand elsewhere. Activity calls are given as the source filed them.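 Rule for the calls, unless noted: active = luciferase signal above three times the same-plate solvent-only control wells; inactive = the rest.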
# Columns and labels:
# [1] = molecular target: Mitogen-activated protein kinase 7 (Homo sapiens) (UniProt Q13164); assay: Gal4-ERK5 driven luciferase induction – cell-based, HTS, primary screen (AID 1508626); details: HeLa Gal4-ERK5 transactivation, 18 h, at 5 µM, stronger effect = higher value;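 note: luciferase driven by Gal4-ERK5 fusion binding five Gal4 sites before minimal TATA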
# Sequence of Mitogen-activated protein kinase 7 (Homo sapiens) (Q13164 whole entry, looked up, the tested form may be a part): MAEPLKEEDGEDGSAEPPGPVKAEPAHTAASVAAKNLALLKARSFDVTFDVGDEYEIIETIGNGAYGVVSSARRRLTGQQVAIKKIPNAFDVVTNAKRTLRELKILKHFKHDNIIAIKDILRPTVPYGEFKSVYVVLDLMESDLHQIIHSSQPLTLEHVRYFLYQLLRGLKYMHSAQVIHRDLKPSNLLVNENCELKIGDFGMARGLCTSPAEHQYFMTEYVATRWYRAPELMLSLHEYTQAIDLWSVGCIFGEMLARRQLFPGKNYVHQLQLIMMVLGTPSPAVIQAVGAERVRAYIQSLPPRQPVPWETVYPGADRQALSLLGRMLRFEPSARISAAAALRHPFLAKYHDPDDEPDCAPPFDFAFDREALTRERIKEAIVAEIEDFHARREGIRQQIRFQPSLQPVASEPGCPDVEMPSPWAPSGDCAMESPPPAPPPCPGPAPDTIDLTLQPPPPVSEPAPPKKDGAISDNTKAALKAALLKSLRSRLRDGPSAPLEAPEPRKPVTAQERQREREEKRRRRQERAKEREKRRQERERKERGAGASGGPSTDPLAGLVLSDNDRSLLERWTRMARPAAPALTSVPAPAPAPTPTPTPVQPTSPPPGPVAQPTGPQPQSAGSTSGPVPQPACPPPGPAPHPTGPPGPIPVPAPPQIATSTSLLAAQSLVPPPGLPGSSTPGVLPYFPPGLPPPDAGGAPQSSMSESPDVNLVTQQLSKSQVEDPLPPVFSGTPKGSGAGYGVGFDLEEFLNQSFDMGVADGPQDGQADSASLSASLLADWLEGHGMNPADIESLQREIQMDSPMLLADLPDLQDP
# [2] = blockers of polyQ-driven CASP3 activation – cell-based (AID 1583); details: polyglutamine-induced caspase-3 activation, cell assay; stronger effect = higher value;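 tested at 10 µM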
# [3] = yeast 75Q aggregation reduction – 75Q-TubU reporter (AID 1593); details: Yeast 75Q polyglutamine aggregation reporter
# [4] = restoration of touch response, mutant HTT neurons – whole organism, C. elegans mechanosensory neurons, N-terminal huntingtin (AID 1599); details: C. elegans polyQ-huntingtin mechanosensory neurons, stronger effect = higher value
# [5] = blockers of cytochrome c efflux from mitochondria – biochemical, purified mitochondria (AID 1603); details: stronger effect = lower value;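 note: mouse liver mitochondria challenged with calcium chloride; signal normalized to the plate average as 100%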
# [6] = polyglutamine aggregate formation blockers (AID 1604); details: polyglutamine-induced protein aggregation inhibition assay; stronger effect = higher value; tested at 2.5 µM
# [7] = glutamate transport activators, MN-1 cells, MN-1 cell line (AID 1612); details: MN-1 motor neuron cells, stronger effect = higher value;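 note: tested at 1 µM final; 0% = mean of DMSO vehicle wells on each plate; positive means more glutamate uptake than control and negative means less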
# [8] = GFP-Q80 aggregate reduction, neuronal-like cells, cell-based, NGF-treated PC12, GFPQ80 (AID 1614); details: PC12 NGF-treated GFP-polyQ80 inclusion reduction;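 note: lower means fewer inclusions and 0 means no inclusions at all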
# [9] = 75Q-TubH aggregate inhibition, S. cerevisiae, yeast (AID 1616); details: S. cerevisiae 75Q-TubH polyglutamine aggregation suppression; stronger effect = higher value
# [10] = galactose survival enhancers in mitochondrial complex I cybrids – cell-based, galactose medium, ATP luminescence, primary screen (AID 1645843;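 active = z-score of at least 1.8 in each of two replicates, scored against plate mean and spread of sample wells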;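 note: positive z means more ATP and so rescue of galactose-driven cybrid death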); details: complex I mutant cybrid cells, 72 h, stronger effect = higher value
# [11] = rescue of PC12 cells from polyQ htt toxicity – LDH release (AID 1610); details: PC12 mutant huntingtin toxicity, final LDH at 4 uM, stronger effect = lower value
# [12] = molecular target: ATP-dependent translocase ABCB1 (Homo sapiens) (UniProt P08183); assay: P-glycoprotein substrate transport blockade – cell-based (AID 377; in the data active = fluorescence slope change above about 50%); details: MDR1-expressing cells, fluorescent substrate accumulation slope; stronger effect = higher value; concentration not given here
# Sequence of ATP-dependent translocase ABCB1 (Homo sapiens) (P08183 whole entry, looked up): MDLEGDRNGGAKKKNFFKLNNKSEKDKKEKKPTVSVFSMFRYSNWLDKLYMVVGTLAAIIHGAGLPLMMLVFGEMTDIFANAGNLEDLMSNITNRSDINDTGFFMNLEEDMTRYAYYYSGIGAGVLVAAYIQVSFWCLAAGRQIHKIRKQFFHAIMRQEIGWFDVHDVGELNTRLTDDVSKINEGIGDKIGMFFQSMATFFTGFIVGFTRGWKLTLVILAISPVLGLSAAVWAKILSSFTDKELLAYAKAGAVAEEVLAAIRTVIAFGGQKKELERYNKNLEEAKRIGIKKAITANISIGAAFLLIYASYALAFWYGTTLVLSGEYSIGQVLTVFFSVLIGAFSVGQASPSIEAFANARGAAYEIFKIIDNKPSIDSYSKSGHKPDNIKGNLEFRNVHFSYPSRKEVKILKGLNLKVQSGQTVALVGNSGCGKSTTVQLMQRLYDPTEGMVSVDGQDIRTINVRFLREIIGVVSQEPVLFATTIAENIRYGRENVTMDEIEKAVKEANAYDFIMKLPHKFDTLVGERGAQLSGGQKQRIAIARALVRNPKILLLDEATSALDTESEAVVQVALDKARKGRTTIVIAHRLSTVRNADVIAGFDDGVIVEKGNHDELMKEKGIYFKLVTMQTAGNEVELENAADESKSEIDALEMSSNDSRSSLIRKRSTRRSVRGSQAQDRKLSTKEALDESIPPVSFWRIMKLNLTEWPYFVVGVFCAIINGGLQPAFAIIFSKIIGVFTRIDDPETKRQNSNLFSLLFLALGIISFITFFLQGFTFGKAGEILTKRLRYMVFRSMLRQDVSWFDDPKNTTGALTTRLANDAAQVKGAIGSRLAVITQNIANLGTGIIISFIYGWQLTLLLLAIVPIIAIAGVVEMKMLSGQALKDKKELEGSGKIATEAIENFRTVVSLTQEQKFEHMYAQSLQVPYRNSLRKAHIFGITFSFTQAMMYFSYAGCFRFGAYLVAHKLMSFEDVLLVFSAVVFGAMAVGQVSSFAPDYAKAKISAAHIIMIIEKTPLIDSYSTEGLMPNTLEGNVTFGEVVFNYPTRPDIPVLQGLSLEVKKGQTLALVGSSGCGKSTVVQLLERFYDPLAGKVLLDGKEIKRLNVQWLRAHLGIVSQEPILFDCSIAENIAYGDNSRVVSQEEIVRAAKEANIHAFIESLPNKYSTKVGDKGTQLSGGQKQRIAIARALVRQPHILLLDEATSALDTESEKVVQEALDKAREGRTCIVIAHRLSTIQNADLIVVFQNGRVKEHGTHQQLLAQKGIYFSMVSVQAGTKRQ
# [13] = P. berghei load reduction in hepatocytes – cell-based, HepG2, luciferase luminescence, HepG2 viability, primary screen (AID 624349; in the data active = parasite load remaining mostly below about 12%, no sharp cut-off; inactive = mostly above about 10%;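 note: 100% = mean of DMSO negative control wells on the same plate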); details: P. berghei liver stage in HepG2, luciferase luminescence, concentration not given here; parasite load remaining: stronger effect = lower value; viability: measured here: HepG2 viability without parasites
# [14] = compounds altering viability of human ES cells (AID 493140; call rule not given here;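 note: cells exposed to compounds for four days before counting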); details: human embryonic stem cell survival screen; stronger effect = higher value
structure (smiles),measurement,setting,value
CC(=O)O[C@@H]1CC[C@@]2(C)[C@@H](CC[C@@H]3[C@@H]2CC[C@]2(C)C(=O)CC[C@@H]32)C1,luciferase signal,[1],28 AU (inactive)
COC(=O)C1=CO[C@@H](C)[C@@H]2CN3CC[C@@]4(C(=O)Nc5ccccc54)[C@@H]3C[C@H]12,luciferase signal,[1],24 AU (inactive)
C[N+]12CC[C@@]34c5ccccc5N5C(=O)CC6OCC=C(C1)[C@H](CC32)[C@@H]6C54 (some centres not stated),luciferase signal,[1],140 AU (inactive)
CC[C@@H]1[C@@H](O)N2C3C[C@H]1C1C(O)[C@]4(C[C@@H]12)c1ccccc1N(C)[C@@H]34 (some centres not stated),inhibition,[2],7.74%
same,score,[3],0.91
same,rescue above control,[4],-2.66
same,cytochrome c release ratio,[5],0.89
same,inhibition of aggregation,[6],-46.3%
same,glutamate uptake change,[7],-1.35%
same,inclusion score,[8],2
same,aggregation suppression score,[9],1.31
CN1CC[C@]23c4c5ccc(O)c4O[C@H]2C(=O)CCC3[C@H]1C5 (some centres not stated),inhibition,[2],7.55%
same,score,[3],1.13
same,rescue above control,[4],-11.3
same,cytochrome c release ratio,[5],1.11
same,inhibition of aggregation,[6],-0.68%
same,glutamate uptake change,[7],20.7%
same,inclusion score,[8],2
same,aggregation suppression score,[9],1.27
CN1C2CCC1C(C(=O)O)C(OC(=O)c1ccccc1)C2 (configuration not stated),inhibition,[2],-11.5%
same,score,[3],0.85
same,rescue above control,[4],-9.16
same,cytochrome c release ratio,[5],1.03
same,inhibition of aggregation,[6],41.5%
same,glutamate uptake change,[7],-21%
same,inclusion score,[8],2
same,aggregation suppression score,[9],1.17
CC1(C)C(C(=O)N2CCC(n3cc(C4CC4)nn3)CC2)C1(C)C,z-score,[10],-0.525 (inactive)
CCOC(=O)C1C(OC(=O)c2ccccc2)CC2CCC1N2C (configuration not stated),inhibition,[2],4.42%
same,score,[3],1.01
same,rescue above control,[4],-8
same,cytochrome c release ratio,[5],0.89
same,inhibition of aggregation,[6],44.2%
same,glutamate uptake change,[7],-24.3%
same,inclusion score,[8],2
same,aggregation suppression score,[9],1.45
CCCCCc1cc(O)c2c(c1)OC(C)(C)C1CC=C(C)CC21 (configuration not stated),inhibition,[2],13.2%
same,score,[3],-0.66
same,rescue above control,[4],-4.34
same,cytochrome c release ratio,[5],1.71
same,inhibition of aggregation,[6],42.9%
same,normalised LDH release,[11],0.999
same,glutamate uptake change,[7],-49.9%
same,aggregation suppression score,[9],0.105
CN1C(=O)C(O)N=C(c2ccccc2)c2cc(Cl)ccc21 (configuration not stated),inhibition,[2],-6.64%
same,score,[3],1.21
same,rescue above control,[4],0.82
same,cytochrome c release ratio,[5],0.99
same,inhibition of aggregation,[6],8.84%
same,glutamate uptake change,[7],4.66%
same,inclusion score,[8],2
same,aggregation suppression score,[9],1.05
C[C@]12CCC3C(CC[C@@H]4C[C@H](O)CC[C@]34C)C1CCC2=O (some centres not stated),inhibition,[2],61%
same,score,[3],0.81
same,rescue above control,[4],-3.82
same,cytochrome c release ratio,[5],0.77
same,inhibition of aggregation,[6],91.7%
same,glutamate uptake change,[7],-9.61%
same,aggregation suppression score,[9],0.472
CCC(=O)C(CC(C)N(C)C)(c1ccccc1)c1ccccc1 (configuration not stated),inhibition,[2],-9.47%
same,score,[3],1.06
same,rescue above control,[4],0.15
same,cytochrome c release ratio,[5],0.89
same,inhibition of aggregation,[6],21.1%
same,glutamate uptake change,[7],7.77%
same,inclusion score,[8],2
same,aggregation suppression score,[9],0.899
O=C1Nc2ccc(Cl)cc2C(c2ccccc2)=NC1O (configuration not stated),inhibition,[2],-2.46%
same,score,[3],1.01
same,rescue above control,[4],-7.17
same,cytochrome c release ratio,[5],1.14
same,inhibition of aggregation,[6],32%
same,glutamate uptake change,[7],0.27%
same,aggregation suppression score,[9],0.898
CCNC(C)Cc1cccc(C(F)(F)F)c1 (configuration not stated),fluorescence slope change,[12],23.3% (inactive)
same,inhibition,[2],-12%
same,score,[3],1.17
same,rescue above control,[4],-3.67
same,cytochrome c release ratio,[5],0.91
same,inhibition of aggregation,[6],15.7%
same,glutamate uptake change,[7],-14.9%
same,inclusion score,[8],2
same,aggregation suppression score,[9],1.24
ClC1=C(Cl)C2(Cl)C3C4CC(C5OC45)C3C1(Cl)C2(Cl)Cl (configuration not stated),inhibition,[2],8.56%
same,score,[3],0
same,rescue above control,[4],3.84
same,cytochrome c release ratio,[5],1.81
same,inhibition of aggregation,[6],72.4%
same,glutamate uptake change,[7],-23.9%
same,aggregation suppression score,[9],0.719
CNC(C)Cc1ccc2c(c1)OCO2 (configuration not stated),inhibition,[2],-3.07%
same,score,[3],0.95
same,rescue above control,[4],-0.64
same,cytochrome c release ratio,[5],0.84
same,inhibition of aggregation,[6],0.68%
same,glutamate uptake change,[7],-3.54%
same,inclusion score,[8],2
same,aggregation suppression score,[9],1.38
O=c1ccc2cc(O[C@H]3O[C@H](CO)[C@@H](O)[C@H](O)[C@H]3O)c(O)cc2o1,inhibition,[2],-25.3%
same,score,[3],0.99
same,rescue above control,[4],-9.34
same,cytochrome c release ratio,[5],0.66
same,inhibition of aggregation,[6],56.9%
same,glutamate uptake change,[7],21.7%
same,inclusion score,[8],2
same,aggregation suppression score,[9],0.763
CN1C2CC(OC(=O)[C@H](CO)c3ccccc3)C[C@H]1CC2O (some centres not stated),inhibition,[2],17.4%
same,score,[3],1.3
same,rescue above control,[4],-1.97
same,cytochrome c release ratio,[5],0.75
same,inhibition of aggregation,[6],83.9%
same,glutamate uptake change,[7],4.44%
same,inclusion score,[8],2
same,aggregation suppression score,[9],1.3
CC[C@H]1C(=O)OC[C@@H]1Cc1cncn1C,parasite load remaining,[13],76.7% (inactive)
same,viability,[13],70.2%
same,luciferase signal,[1],84 AU (inactive)
CCC(C)C(=O)OC1C[C@@]2(C)[C@H](c3ccoc3)OC(=O)CC23OC2(C)OC34C(OC(=O)C(C)C)[C@@]3(O)[C@@H](OC(=O)C5(C)OC5C)[C@@]5(C)C[C@]3(O)[C@@](C)([C@H]5CC(=O)OC)C14O2 (some centres not stated),luciferase signal,[1],44 AU (inactive)
O=c1ccc2cc(O[C@@H]3OC(CO)[C@@H](O)[C@@H](O)C3O)c(O)cc2o1 (some centres not stated),survival,[14],4.42 (inactive)
same,luciferase signal,[1],48 AU (inactive)
CCCCCc1cc(O)c2c(c1)OC(C)(C)C1CCC(C)=CC21 (configuration not stated),inhibition,[2],5.35%
same,score,[3],-0.54
same,rescue above control,[4],-0.11
same,cytochrome c release ratio,[5],2.94
same,inhibition of aggregation,[6],34.7%
same,normalised LDH release,[11],0.893
same,glutamate uptake change,[7],-3.83%
same,aggregation suppression score,[9],0.291
CC(N)Cc1ccc2c(c1)OCO2 (configuration not stated),inhibition,[2],-14.9%
same,score,[3],1.01
same,rescue above control,[4],-3.14
same,cytochrome c release ratio,[5],1
same,inhibition of aggregation,[6],21.1%
same,glutamate uptake change,[7],-7.15%
same,inclusion score,[8],2
same,aggregation suppression score,[9],1.15
CCCCCc1cc(O)c2c(c1)OC(C)(C)c1ccc(C)cc1-2,inhibition,[2],29.1%
same,score,[3],-1.59
same,rescue above control,[4],9.18
same,cytochrome c release ratio,[5],1.94
same,inhibition of aggregation,[6],-2.04%
same,normalised LDH release,[11],0.953
same,glutamate uptake change,[7],-26.4%
same,aggregation suppression score,[9],-0.155
COc1cc(CCN)cc(OC)c1OC,inhibition,[2],8.49%
same,score,[3],1.47
same,rescue above control,[4],-5.41
same,cytochrome c release ratio,[5],0.91
same,inhibition of aggregation,[6],22.4%
same,glutamate uptake change,[7],-3.12%
same,inclusion score,[8],2
same,aggregation suppression score,[9],1.23
